Measurements taken from ChEMBL document CHEMBL3988442, “University of Dundee, Small-Polar-MMV Screening Library” (2021).
For some of these results: Results with a measured potency or affinity are listed apart.

Experiments:
Set-up in all cases: scale not given: direction of the effect not stated beside the values
[1] = target: Protein translocase subunit SecA (Escherichia coli (strain K12)) (UniProt P10408); test: Assay to Identify E. coli SecA ATPase Inhibitors; format: functional; conditions: 30 µM
[2] = target: T1, Ubiquitin-activating enzyme e1, putative (Leishmania donovani (strain BPK282A1)) (UniProt E9BSI1); test: Leishmania donovani Ubiquitin Activating Enzyme (LdE1); format: functional; conditions: 30 µM
T1 sequence (whole entry): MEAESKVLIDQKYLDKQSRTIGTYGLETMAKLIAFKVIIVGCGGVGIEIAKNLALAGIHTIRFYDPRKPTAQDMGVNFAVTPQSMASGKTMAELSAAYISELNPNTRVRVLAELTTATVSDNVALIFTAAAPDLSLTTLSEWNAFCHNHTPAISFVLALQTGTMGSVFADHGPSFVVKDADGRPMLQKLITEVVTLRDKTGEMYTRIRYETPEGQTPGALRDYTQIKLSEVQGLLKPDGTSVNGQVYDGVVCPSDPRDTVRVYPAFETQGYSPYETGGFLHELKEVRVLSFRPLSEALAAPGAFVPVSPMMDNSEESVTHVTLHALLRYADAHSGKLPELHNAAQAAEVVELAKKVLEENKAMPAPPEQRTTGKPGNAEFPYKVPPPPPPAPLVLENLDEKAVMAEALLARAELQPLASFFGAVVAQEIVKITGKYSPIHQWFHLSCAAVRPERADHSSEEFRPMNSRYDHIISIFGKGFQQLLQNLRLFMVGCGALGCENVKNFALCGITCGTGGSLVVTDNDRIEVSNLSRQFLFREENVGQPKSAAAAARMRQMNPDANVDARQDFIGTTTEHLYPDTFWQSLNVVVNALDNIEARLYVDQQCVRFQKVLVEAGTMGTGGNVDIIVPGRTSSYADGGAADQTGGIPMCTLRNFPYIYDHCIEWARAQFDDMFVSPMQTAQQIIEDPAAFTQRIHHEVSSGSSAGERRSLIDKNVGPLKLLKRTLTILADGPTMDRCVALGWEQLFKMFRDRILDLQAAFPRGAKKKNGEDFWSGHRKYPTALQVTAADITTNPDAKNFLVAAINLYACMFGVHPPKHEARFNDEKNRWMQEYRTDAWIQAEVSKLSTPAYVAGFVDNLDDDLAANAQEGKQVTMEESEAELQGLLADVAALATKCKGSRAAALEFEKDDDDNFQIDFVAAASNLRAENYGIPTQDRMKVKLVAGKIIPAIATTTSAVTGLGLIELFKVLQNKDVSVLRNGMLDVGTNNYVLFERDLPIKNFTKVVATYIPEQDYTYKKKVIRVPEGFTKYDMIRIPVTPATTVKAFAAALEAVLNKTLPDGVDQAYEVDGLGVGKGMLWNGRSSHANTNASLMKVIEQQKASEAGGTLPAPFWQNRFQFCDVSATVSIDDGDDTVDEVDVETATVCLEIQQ

[3] = target: T2, Aspartate--tRNA(Asp/Asn) ligase (Mycobacterium tuberculosis (strain ATCC 25618 / H37Rv)) (UniProt P9WFW3); test: Assay for Asp RNA synthetase-1 from Mycobacterium tuberculosis; format: functional; conditions: 30 µM; also: in the data most compounds retested in dose-response had high values
T2 sequence (whole entry): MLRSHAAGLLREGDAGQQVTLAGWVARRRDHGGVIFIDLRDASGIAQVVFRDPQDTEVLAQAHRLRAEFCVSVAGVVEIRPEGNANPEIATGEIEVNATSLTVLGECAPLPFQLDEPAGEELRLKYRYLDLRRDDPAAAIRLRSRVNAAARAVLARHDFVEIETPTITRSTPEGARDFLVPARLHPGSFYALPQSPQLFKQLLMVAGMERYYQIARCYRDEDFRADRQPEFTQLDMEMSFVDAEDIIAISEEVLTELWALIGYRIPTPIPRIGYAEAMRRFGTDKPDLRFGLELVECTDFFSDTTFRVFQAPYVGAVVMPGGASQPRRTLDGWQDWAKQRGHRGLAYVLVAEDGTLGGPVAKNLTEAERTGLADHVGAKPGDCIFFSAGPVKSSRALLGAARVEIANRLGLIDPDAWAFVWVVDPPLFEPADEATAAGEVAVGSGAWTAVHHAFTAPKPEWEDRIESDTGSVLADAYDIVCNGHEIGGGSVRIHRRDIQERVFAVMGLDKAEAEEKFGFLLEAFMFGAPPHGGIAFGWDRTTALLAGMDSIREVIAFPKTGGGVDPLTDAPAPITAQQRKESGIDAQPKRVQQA

[4] = target: AMP-activated protein kinase, AMPK (Homo sapiens) (UniProt P54646+O43741+P54619+Q9UGJ0+Q9Y478+Q13131+Q9UGI9); test: AMP-dependent Kinase enzyme assay. An in vitro enzyme assay that detects ADP turnover that is directly proportional to AMPK activity. This uses naive AMPK that is activated during the assay with MK-8722; format: functional; conditions: 30 µM
[5] = target: Sialic acid-binding Ig-like lectin 9 (Homo sapiens) (UniProt Q9Y336); test: Hs-Siglec9 ALPHAscreen SOP 20170721; conditions: 10 µM
Trypanosoma cruzi = test: Trypanosoma cruzi phosphomannomutase and mannose-1-phosphate guanylyltransferase assay; format: functional; conditions: 10 µM
[6] = target: T3, Arginase-2, mitochondrial (Homo sapiens) (UniProt P78540); test: in vitro enzyme assay to detect the production of urea directly proportional to the activity of Arginase II; format: functional; conditions: 33.3 µM; also: in the data most compounds retested in dose-response had high values
T3 sequence (whole entry): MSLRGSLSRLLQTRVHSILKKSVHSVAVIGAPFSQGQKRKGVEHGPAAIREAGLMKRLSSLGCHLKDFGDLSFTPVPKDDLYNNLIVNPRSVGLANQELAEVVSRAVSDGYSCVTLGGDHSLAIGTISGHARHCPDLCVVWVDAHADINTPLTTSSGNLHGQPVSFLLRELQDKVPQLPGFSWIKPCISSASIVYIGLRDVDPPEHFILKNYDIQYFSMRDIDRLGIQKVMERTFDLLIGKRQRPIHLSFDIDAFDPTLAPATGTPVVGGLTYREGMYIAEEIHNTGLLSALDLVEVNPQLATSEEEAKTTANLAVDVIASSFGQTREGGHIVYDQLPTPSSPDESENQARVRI

[7] = target: T4, Proteasome subunit beta (Trypanosoma cruzi) (UniProt O96673); test: Trypanosoma cruzi proteasome chymotrypsin-like activity (TcProtChymo) assay.; also: in the data most compounds retested in dose-response had high values; format: functional; conditions: 9.37 µM
T4 sequence (whole entry): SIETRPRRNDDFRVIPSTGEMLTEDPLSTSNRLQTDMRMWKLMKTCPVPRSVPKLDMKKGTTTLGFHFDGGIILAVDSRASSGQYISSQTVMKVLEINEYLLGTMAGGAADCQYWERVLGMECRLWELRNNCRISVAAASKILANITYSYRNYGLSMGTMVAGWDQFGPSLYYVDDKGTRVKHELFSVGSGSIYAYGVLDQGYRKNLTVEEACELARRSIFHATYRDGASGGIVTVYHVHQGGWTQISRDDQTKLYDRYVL

Homo sapiens = organism: Homo sapiens; test: To identify inhibition of the IFN signalling (Jak-Stat) pathway via expression of an eGFP reporter gene under the control of an IFN-stimulated response element (ISRE) containing MxA promoter.; format: functional; conditions: 30 µM
[8] = target: Shiga toxin 2 (Escherichia coli O157:H7) (UniProt P09385+P09386); test: E. coli 0.157:H7 Shiga Toxin SOP - stx2 screening assay; format: functional; conditions: 30 µM
[9] = target: T5, Tyrosyl-tRNA synthetase, putative (Trypanosoma cruzi (strain CL Brener)) (UniProt Q4DSP6); test: Trypanosoma cruzi tyrosyl tRNA synthetase (TcYRS) _High Tyrosine SOP; format: functional; conditions: 30 µM; also: in the data most compounds retested in dose-response had high values
T5 sequence (whole entry): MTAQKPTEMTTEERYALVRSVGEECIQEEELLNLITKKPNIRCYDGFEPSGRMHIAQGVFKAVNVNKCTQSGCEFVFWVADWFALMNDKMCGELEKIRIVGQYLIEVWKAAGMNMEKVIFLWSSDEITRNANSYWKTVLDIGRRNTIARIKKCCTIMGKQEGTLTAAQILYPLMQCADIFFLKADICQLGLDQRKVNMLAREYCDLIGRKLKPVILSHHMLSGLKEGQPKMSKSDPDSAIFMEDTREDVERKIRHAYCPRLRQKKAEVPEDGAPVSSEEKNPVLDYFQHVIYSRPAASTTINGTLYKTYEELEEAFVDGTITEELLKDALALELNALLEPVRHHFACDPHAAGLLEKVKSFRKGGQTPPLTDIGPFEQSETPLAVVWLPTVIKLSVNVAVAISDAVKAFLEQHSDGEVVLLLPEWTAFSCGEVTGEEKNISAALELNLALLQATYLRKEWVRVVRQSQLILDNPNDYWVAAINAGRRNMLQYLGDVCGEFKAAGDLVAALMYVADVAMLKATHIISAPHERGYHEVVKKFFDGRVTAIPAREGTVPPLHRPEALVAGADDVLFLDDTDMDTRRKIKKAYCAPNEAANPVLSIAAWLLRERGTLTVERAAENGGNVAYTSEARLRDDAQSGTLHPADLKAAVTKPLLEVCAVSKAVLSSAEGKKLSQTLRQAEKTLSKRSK

[10] = target: T5, Tyrosyl-tRNA synthetase, putative (Trypanosoma cruzi (strain CL Brener)); test: Trypanosoma cruzi tyrosyl tRNA synthetase (TcYRS) SOP; format: functional; conditions: 30 µM
[11] = target: Chromo domain-containing protein 1 (Saccharomyces cerevisiae (strain ATCC 204508 / S288c) (Baker's yeast)) (UniProt P32657); test: ScCHD-1 Enzyme Inhibition Assay; format: functional; conditions: 30 µM; also: in the data most compounds retested in dose-response had high values
Chromo domain-containing protein 1 (Saccharomyces cerevisiae (strain ATCC 204508 / S288c) (Baker's yeast)), sequence (P32657 whole entry, the tested form may be a part): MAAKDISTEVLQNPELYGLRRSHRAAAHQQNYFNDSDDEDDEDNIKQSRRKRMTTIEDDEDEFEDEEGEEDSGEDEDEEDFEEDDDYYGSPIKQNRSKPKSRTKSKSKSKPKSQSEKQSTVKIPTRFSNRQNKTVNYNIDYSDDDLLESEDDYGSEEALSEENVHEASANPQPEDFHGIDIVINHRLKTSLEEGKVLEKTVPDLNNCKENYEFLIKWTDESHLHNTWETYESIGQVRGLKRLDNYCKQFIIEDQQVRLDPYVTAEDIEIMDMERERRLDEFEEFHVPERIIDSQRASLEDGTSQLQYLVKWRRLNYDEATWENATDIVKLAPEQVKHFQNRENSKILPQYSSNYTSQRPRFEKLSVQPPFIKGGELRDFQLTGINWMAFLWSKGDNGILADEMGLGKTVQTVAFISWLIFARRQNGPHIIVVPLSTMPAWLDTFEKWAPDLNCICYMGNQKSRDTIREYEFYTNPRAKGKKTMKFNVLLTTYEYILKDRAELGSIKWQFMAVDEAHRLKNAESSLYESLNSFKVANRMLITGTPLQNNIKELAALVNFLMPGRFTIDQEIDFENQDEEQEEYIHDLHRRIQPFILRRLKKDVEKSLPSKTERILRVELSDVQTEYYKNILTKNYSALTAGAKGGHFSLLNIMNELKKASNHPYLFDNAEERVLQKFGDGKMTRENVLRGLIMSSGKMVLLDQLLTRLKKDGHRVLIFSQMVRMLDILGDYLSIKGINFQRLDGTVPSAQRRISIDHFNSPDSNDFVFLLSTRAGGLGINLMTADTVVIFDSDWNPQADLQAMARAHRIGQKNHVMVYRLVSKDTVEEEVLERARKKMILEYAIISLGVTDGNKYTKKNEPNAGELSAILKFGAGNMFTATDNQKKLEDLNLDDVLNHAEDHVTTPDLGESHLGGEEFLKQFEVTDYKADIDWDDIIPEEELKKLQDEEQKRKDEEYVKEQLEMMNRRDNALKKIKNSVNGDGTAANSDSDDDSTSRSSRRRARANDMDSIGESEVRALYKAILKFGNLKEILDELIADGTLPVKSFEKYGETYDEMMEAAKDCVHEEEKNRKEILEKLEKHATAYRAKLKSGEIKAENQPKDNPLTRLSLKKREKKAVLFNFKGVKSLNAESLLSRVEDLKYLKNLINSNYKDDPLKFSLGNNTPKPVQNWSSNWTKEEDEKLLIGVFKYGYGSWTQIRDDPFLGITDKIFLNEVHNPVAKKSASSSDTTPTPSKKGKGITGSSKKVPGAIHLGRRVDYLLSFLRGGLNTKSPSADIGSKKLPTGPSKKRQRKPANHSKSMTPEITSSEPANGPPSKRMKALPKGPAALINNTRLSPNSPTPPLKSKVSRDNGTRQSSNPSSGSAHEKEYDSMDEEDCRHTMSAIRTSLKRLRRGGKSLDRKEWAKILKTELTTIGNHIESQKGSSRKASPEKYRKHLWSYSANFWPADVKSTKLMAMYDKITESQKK

Protein translocase subunit SecA (Escherichia coli (strain K12)), sequence (P10408 whole entry): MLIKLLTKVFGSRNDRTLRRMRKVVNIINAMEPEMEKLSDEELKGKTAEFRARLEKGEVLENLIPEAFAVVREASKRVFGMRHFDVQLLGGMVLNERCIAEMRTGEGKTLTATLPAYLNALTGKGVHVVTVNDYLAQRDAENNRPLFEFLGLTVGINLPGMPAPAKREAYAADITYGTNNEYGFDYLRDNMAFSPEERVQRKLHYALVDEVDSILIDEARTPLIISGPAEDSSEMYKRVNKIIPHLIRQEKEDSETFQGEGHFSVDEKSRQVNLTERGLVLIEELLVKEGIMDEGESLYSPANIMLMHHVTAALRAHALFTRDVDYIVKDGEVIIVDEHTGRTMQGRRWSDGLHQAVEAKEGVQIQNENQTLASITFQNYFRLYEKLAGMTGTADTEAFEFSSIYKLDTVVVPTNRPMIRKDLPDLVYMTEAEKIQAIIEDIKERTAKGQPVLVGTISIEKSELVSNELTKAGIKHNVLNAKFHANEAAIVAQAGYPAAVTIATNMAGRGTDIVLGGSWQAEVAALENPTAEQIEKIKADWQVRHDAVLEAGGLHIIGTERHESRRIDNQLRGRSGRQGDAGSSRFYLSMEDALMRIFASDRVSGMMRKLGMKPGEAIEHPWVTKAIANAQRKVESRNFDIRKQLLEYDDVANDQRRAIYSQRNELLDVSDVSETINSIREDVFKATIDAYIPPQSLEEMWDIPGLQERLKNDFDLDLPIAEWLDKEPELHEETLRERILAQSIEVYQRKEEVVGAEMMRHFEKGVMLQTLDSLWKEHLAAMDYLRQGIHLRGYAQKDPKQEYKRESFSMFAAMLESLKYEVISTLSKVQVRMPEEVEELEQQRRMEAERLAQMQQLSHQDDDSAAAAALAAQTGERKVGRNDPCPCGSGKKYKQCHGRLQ
Sialic acid-binding Ig-like lectin 9 (Homo sapiens), sequence (Q9Y336 whole entry): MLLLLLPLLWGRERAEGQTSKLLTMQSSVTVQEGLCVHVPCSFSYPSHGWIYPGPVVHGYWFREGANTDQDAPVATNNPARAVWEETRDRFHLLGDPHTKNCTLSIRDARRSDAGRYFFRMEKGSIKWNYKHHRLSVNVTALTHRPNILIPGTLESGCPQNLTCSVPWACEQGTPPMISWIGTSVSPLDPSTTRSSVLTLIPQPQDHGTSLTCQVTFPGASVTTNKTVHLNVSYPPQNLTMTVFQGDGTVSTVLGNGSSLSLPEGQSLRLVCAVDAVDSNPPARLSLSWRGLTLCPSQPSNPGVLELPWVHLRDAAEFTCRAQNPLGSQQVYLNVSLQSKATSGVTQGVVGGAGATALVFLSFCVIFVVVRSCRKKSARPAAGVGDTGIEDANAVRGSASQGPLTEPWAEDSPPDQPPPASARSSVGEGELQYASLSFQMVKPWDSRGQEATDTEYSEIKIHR

SMILES	Percent Effect [1]	Percent Effect [2]	Percent Effect [3]	Percent Effect [4]	Percent Effect [5]	Percent Effect (Trypanosoma cruzi)	Percent Effect [6]	Percent Effect [7]	Percent Effect (Homo sapiens)	Percent Effect [8]	Percent Effect [9]	Percent Effect [10]	Percent Effect [11]
CNC(=O)CN1CCOCC2(CCCN(Cc3cccnc3)C2)C1 (stereo unspecified)	-1.67%	-2.7%	2.13%	2.03%	-2.12%	-4.1%	-0.833%	0.93%	-2.53%	-22.5%	6.93%	1.22%	3.52%
CC1=N[C@@]2(CC[C@@H]3CNC[C@@H]32)C(=O)N1CC(C)C	0.0241%	13.5%	7.41%	-8.73%	-11.6%	-6.35%	7.96%	11.2%	30.2%	-6.54%	-1.08%	0%	-5.25%
O[C@@]1(c2ccccn2)CC[C@H]2CN(Cc3cccc(Cl)c3Cl)C[C@H]21	-3.54%	1.35%	-0.73%	14.3%	-0.828%	-3.95%	-1.62%	-0.468%	25.8%	23.9%	2.15%	6.49%	-8.09%
CN(C)c1ncc2c(n1)C1(CCN(CC3CC3)C1)COC2 (stereo unspecified)	2.42%	0%	0.342%	0.164%	8.71%	-4.37%	0.798%	13.1%	-7.22%	-16.3%	7.29%	11.1%	-5.42%
Fc1cnc(N2CCO[C@H]3CN(CC4CCC4)C[C@H]32)nc1	-5.78%	16%	-2.5%	-5.38%	0.543%	1.93%	-59.3%	14.5%	5.62%	-17.2%	-4.17%	17.5%	-17.8%
CCS(=O)(=O)N[C@@H]1CN(Cc2cc(C)on2)C[C@@H]2CCCO[C@@H]21	-5.04%	8.11%	4.25%	0.656%	19%	1.66%	4.71%	6.27%	-3.3%	1.95%	6.45%	18.5%	-4.16%
Cc1noc(C)c1CN1C[C@H](OCC2CC2)[C@H]2OCCC[C@H]21	-4.83%	8.11%	-3.74%	-3.37%	5.64%	0.293%	4.71%	8.84%	-6.54%	-3.9%	7.53%	11.1%	-10.2%
